ChEMBL document CHEMBL3433997, “St. Jude Leishmania screening dataset” (2016)
“And” between values parts separate entries of the source, which are not always exact repeats. Equal values may be shown once.

molecular target: Glucose transporter (Leishmania mexicana) (UniProt O61059); assay: ST_JUDE_LEISH: Cytotoxicity at 2uM final concentration against transgenic Leishmania Mexicana promastigotes LmGT2 that are glucose transport deficient and complemented with the L. Mexicana glucose transporter 2. Activity is measured by DNA content using SYBR green in vitro; format: functional

SMILES	inhibition
O=C(/C=C/C=C/c1ccccc1)NC1CCC(CN2CCC(c3c[nH]c4ccccc34)CC2)CC1 (centres undefined)	2.81%
O=C(CCC(=O)c1ccc2c3c(cccc13)CC2)NC1CCC(CN2CCC(c3c[nH]c4ccccc34)CC2)CC1 (centres undefined)	4.96%
O=C(C=Cc1ccc(F)c(Br)c1)NC1CCC(CN2CCC(c3c[nH]c4ccccc34)CC2)CC1 (centres undefined)	-1.48% and 3.84%
Cc1nc2ccccc2n1C1CC2CCC(C1)N2Cc1nccn1-c1ccccc1 (centres undefined)	2.15%
OC(CNC1CCCCCC1)c1ccc(Cl)c(Cl)c1 (centres undefined)	-0.87%
CC[C@H]1CN2CC[C@@H]1C[C@H]2[C@H](O)c1cc(N2CCC(O)(c3ccc(Cl)cc3)CC2)nc2ccc(OC)cc12	2.62%
CC[C@H]1CN2CC[C@@H]1C[C@H]2[C@H](O)c1cc(N2CCSCC2)nc2ccc(OC)cc12	-0.01%
COc1ccc(CCNCc2ccc3c(C)cc(N)nc3c2)cc1	2.71%
CN(c1cc(NC(=O)c2cccs2)ccn1)C1CCN(Cc2cccc(F)c2)CC1	5.71%
CN(c1cc(NC(=O)c2cccs2)ccn1)C1CCN(Cc2ccccc2)CC1	2.09%
COC(=O)CN(C(=O)/C=C/c1ccc(Cl)c(Cl)c1)C1CCC(CN2CCC(c3c[nH]c4ccccc34)CC2)CC1 (centres undefined)	2.24%
Cn1nc(-c2ccc(S(=O)(=O)NC3CCC(CN4CCC(c5c[nH]c6ccccc56)CC4)CC3)s2)cc1C(F)(F)F (centres undefined)	1.24% and 0.16%
COc1cc2nc(N(C)C3CCN(Cc4ccccc4)CC3)nc(N)c2cc1OC	25%
CCCCNC(c1ccc(Cl)cc1)C(O)c1ccc(Cl)cc1 (centres undefined)	9.91%
O=C(/C=C/c1ccc(F)c(C(F)(F)F)c1)N1CCC(CN2CCC(c3c[nH]c4ccccc34)CC2)CC1	0.74%
COc1cc(CC(C)NCC(O)c2cccc(C(F)(F)F)c2)ccc1OCc1ccccc1 (centres undefined)	3.99%
Cc1cc(C)c(CC(C)NCC(O)c2cccc(C(F)(F)F)c2)c(C)c1 (centres undefined)	-1.18%
CCCCCCC(C)(C)c1cc(O)c2c(c1)OC(C)(C)c1ccncc1-2	3.15%
COc1ccc(CCNCc2ccc3nc(N)cc(C)c3c2)cc1	-2.66%
COc1ccc(CC(C)NCC(O)c2cccc(Cl)c2)cc1C (centres undefined)	7.3%

SMILES	inhibition
CC(C)CNCc1cccc(-c2ccc(CN(C(=O)Nc3ccccc3)C3CCN(Cc4ccccc4)CC3)cc2)c1	2.04%
COc1cc(/C=C/C(=O)NC2CCC(CN3CCC(c4c[nH]c5ccccc45)CC3)CC2)ccc1O (centres undefined)	1.02% and 1.53%
NC(=O)c1ccc2[nH]cc(C3CCN(CC4CCC(NC(=O)/C=C/c5ccc(Cl)c(Cl)c5)CC4)CC3)c2c1 (centres undefined)	0.5% and 1.58%
COC(=O)c1ccc(C[C@@H](C)NC[C@H](O)c2cccc(C(F)(F)F)c2)cc1	0.45%
Cc1[nH]c2ccc(O)cc2c1C1CCN(CC2CCN(C(=O)/C=C/c3ccc(Cl)c(Cl)c3)CC2)CC1	-0.96%
CC1(C)N=C(N)N=C(N)N1c1ccc([N+](=O)[O-])cc1	7.22%
COc1ccc(F)cc1-c1csc(N(c2ccc(F)cc2)C2CCNCC2)n1	0.05%
O=C1c2ccccc2CCC1CCN1CC=C(c2c[nH]c3ccccc23)CC1 (centres undefined)	3.16%
Cc1[nH]c2cc(F)ccc2c1C1=CCN(CCCCC2(C)C(=O)Nc3ccccc32)CC1 (centres undefined)	0.15%
Oc1ccc(Cl)cc1CN1CCC(CCOC(c2ccccc2)c2ccc(Cl)cc2)CC1 (centres undefined)	5.18%
CC[C@H]1CN2CC[C@@H]1C[C@H]2[C@H](O)c1cc(N2CCCC(C)(C)C2)nc2ccc(OC)cc12	0.37%
O=C(NC1CCC(CN2CCC(c3c[nH]c4ccccc34)CC2)CC1)c1cc2ccccc2s1 (centres undefined)	-5.56% and 1.62%
CCN(Cc1ccccc1)CC(O)c1ccc(Cl)c(Cl)c1 (centres undefined)	1.21%
COCCNCc1ccc(-c2ccc(CN(C(=O)NC3CCCCC3)C3CCN(Cc4ccccc4)CC3)cc2)cc1	-1.48%
CN(c1cc(NC(=O)c2ccccc2)ccn1)C1CCN(Cc2cccc(F)c2)CC1	2.33%
O=C(NC1CCC(CN2CCC(c3c[nH]c4ccccc34)CC2)CC1)c1[nH]c(=O)[nH]c(=O)c1F (centres undefined)	-0.11%
O=C(/C=C/c1c(Cl)cccc1Cl)NC1CCC(CN2CCC(c3c[nH]c4ccccc34)CC2)CC1 (centres undefined)	6.66% and 4.94%
CC(Cc1ccc(NC(=O)[C@H](C)NCCc2cccc(Cl)c2)cc1)NCCc1cccc(Cl)c1 (some centres undefined)	0.22%
c1ccc(C(OCCC2CCN(Cc3cccnc3)CC2)c2ccccc2)cc1	0.26%
